The supplement of paper PMC3334620
Over roughly 33,000 sequences, “E-score (-0.5 to 0.5)” has its median near -0.017; the highest 2% begin near 0.3. Many of the other results were omitted from the sample, so the highest values are more common in it than they were.

Target: T1, Sut1 (UniProt P53032)
T1 sequence: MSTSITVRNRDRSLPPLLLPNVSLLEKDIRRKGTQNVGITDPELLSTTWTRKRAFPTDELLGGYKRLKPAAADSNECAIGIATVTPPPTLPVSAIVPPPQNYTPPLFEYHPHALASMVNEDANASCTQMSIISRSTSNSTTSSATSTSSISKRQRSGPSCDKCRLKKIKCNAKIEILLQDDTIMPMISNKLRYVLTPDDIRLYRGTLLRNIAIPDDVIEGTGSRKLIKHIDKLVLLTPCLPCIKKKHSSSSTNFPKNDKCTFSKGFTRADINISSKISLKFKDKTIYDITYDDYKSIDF
Experiment: PBM E-score (8-mer binding enrichment) (E-score (-0.5 to 0.5)); higher = stronger / more preferred TF binding
Conditions: protein concentration: 200 nM; construct: GST-full length
Method: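 Universal 'all 10-mer' protein binding microarrays (Agilent AMADID 015681) probed with GST-tagged S. cerevisiae TFs (full-length or DBD) made by in vitro transcription/translation (PURExpress), about 100-200 nM. Bound TF was detected with fluorescent anti-GST. Each ungapped 8-mer (which stands for itself and its reverse complement) is scored by the PBM enrichment score (E-score), a modified Wilcoxon-Mann-Whitney statistic from -0.5 to +0.5, computed with the Universal PBM Analysis Suite. Scale: above 0.35 generally sequence-specific binding.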

| Sequence | PBM E-score |
| --- | --- |
| ACCCCGAG | 0.382 |
| CCCTCAAA | -0.0431 |
| AACTAGTC | 0.0497 |
| CATGAAGC | -0.0952 |
| CTAAACTC | 0.225 |
| AAATATAC | 0.217 |
| CTACCGGA | 0.222 |
| CGAGTTAC | 0.0146 |
| AGTTAATA | 0.331 |
| CTAACGGA | 0.305 |
| ATATATAG | 0.329 |
| ACCGAAGA | 0.222 |
| GCCTTGGA | -0.0418 |
| CGCCGATC | 0.137 |
| CCGAAAAC | 0.164 |
| GTACCGGA | 0.342 |
| CTCCGGTC | 0.418 |
| AGAATTCA | 0.115 |
| CGCTAGTA | 0.101 |
| TACTAAAA | 0.207 |
| GGTCCGGA | 0.402 |
| AAACCTTA | 0.203 |

| Sequence | PBM E-score |
| --- | --- |
| GGAACTCA | -0.0534 |
| CTTTATTA | 0.261 |
| TTATCCAA | 0.3 |
| CATCTGAC | -0.163 |
| GACACCGC | -0.0517 |
| GGAACTCC | 0.356 |
| GACCTTCC | 0.0118 |
| GAATTATC | 0.0676 |
| GTATAAAC | 0.227 |
| GAAGTTTA | 0.319 |
| CTCGGTGC | -0.02 |
| GTCTCGTA | -0.0582 |
| TCCCTAGA | -0.00999 |
| AGCCAAAT | 0.14 |
| CGTGGGTC | -0.162 |
| CCGTACTA | 0.297 |
| ACCACCGT | -0.0843 |
| ATATCGGC | -0.0245 |
| ACCGATAA | 0.18 |
| CTTCACTA | 0.252 |
| CGCCCGGC | -0.0194 |
| AATTATAG | 0.257 |

| Sequence | PBM E-score |
| --- | --- |
| ACGGTGCC | -0.0952 |
| TACACCCA | 0.036 |
| GCTCCGCA | 0.227 |
| ACGGTCGA | -0.135 |
| TGTCAGAA | -0.0161 |
| AGGAATTC | -0.203 |
| GCGCAAGC | -0.234 |
| ATGTTCGG | 0.181 |
| GCCTGTCC | -0.154 |
| CATGCGTA | -0.0829 |
| AATTCCAA | 0.21 |
| AAGTCCTC | 0.0867 |
| AGGCCGGA | 0.279 |
| GGGATGGA | -0.0689 |
| ACTGTGAC | -0.142 |
| CTAACGAA | -0.0566 |
| GGGGCCAC | -0.304 |
| ACCGATCA | 0.12 |
| CCCTCAGA | -0.309 |
| CCGGAATC | 0.326 |
| AATTGAAT | 0.314 |
| CTAATTTC | 0.299 |

| Sequence | PBM E-score |
| --- | --- |
| CCTCCGGC | 0.106 |
| TAACTGCA | 0.0867 |
| CCATCGGA | 0.255 |
| CGCCCGAA | -0.101 |
| CTGAAGAC | -0.0142 |
| CTCCGCTC | 0.295 |
| TTAATAAA | 0.341 |
| GTGATTCA | -0.119 |
| GAATATTA | 0.255 |
| CACTTATA | 0.0975 |
| GAGTCCGC | 0.282 |
| TGCCTAAA | -0.00993 |
| GTCATAGA | -0.0539 |
| ATACAAAA | 0.288 |
| CAGGTCCC | -0.182 |
| CACCGAGA | -0.0582 |
| AGTCGGAC | 0.337 |
| ATTGCAAT | 0.0774 |
| TTCCGAAA | 0.291 |
| CTAGGTGA | -0.168 |
| ACCCGGAG | 0.416 |
| TAATCGGA | 0.308 |
